Measured values: PubChem BioAssay (Tox21)
Inconclusive results are not listed. Calls of active or inactive are those of the source. Unless noted, calls come from the whole dose curve; as a rule, active = well fitted curve in the direction sought with a large enough effect in the repeat runs; inconclusive = weak or mixed curves; inactive = no such curve, though single readings can be large; an effect the other way counts as inactive or inconclusive.

What was measured:
[1] = qHTS RealTime-Glo MT Cell Viability Assay in HEK293 cells - 0 hour (AID 1224880); note: top concentration of the series differs between compounds; nearly all actives have a fitted effect of over 45% in size
Summary of the method: (§1)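 Tox21 screen in HEK293 using RealTime-Glo MT chemistry, with cells and reagent co-dispensed. Luminescence proportional to viable cell number was captured at intervals during 40 h compound exposure at 37 C.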

[2] = A CellTox Green Cytotoxicity Assay to monitor cytotoxicity in HEK293 cells - 32 hour (AID 1224881); note: nearly all actives have a fitted effect of over 40% in size
Summary of the method: (§2)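 Seeding of HEK293 cells together with cytotoxicity dye preceded a 5 h incubation at 37 C/5% CO2. Test compounds in DMSO were then added and fluorescence monitored across 40 h.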

[3] = A CellTox Green Cytotoxicity Assay to monitor cytotoxicity in HepG2 cells - 0 hour (AID 1224882); note: nearly all actives have a fitted effect of over 35% in size
Summary of the method: (§3)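 Nonlytic assay: viable cells exclude the dye, so fluorescence scales with cell death. HepG2 at 600 cells/well, compounds added after 5 h, signal read across 40 h.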

[4] = A CellTox Green Cytotoxicity Assay to monitor cytotoxicity in HepG2 cells - 32 hour (AID 1224883); note: nearly all actives have a fitted effect of over 50% in size
Summary of the method: as §3

[5] = A CellTox Green Cytotoxicity Assay to monitor cytotoxicity in HEK293 cells - 8 hour (AID 1224884); note: nearly all actives have a fitted effect of over 35% in size
Summary of the method: as §2

[6] = qHTS RealTime-Glo MT Cell Viability Assay in HepG2 cells - 16 hour (AID 1224885); note: nearly all actives have a fitted effect of over 50% in size
Summary of the method: (§4)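 Compound treatment began 5 h after plating HepG2 cells (600/well) with NanoLuc luciferase and prosubstrate. Plates stayed at 37 C for 40 h; luminescence was captured at six time points, 0 h through 40 h.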

[7] = qHTS RealTime-Glo MT Cell Viability Assay in HEK293 cells - 24 hour (AID 1224886); note: top concentration of the series differs between compounds; nearly all actives have a fitted effect of over 50% in size
Summary of the method: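 Quantitative high-throughput screen of the Tox21 10K library in HEK293: cells and RealTime-Glo reagents plated together, compound added at 5 h, luminescence monitored through 40 h at 37 C.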

[8] = qHTS RealTime-Glo MT Cell Viability Assay in HEK293 cells - 8 hour (AID 1224887); note: top concentration of the series differs between compounds; nearly all actives have a fitted effect of over 50% in size
Summary of the method: as §1

[9] = A CellTox Green Cytotoxicity Assay to monitor cytotoxicity in HEK293 cells - 16 hour (AID 1224888); note: nearly all actives have a fitted effect of over 35% in size
Summary of the method: as §2

[10] = qHTS RealTime-Glo MT Cell Viability Assay in HepG2 cells - 0 hour (AID 1224889); note: nearly all actives have a fitted effect of over 50% in size
Summary of the method: as §4

[11] = A CellTox Green Cytotoxicity Assay to monitor cytotoxicity in HepG2 cells - 8 hour (AID 1224890); note: nearly all actives have a fitted effect of over 45% in size
Summary of the method: as §3

[12] = qHTS assay to identify small molecule antagonists of the estrogen receptor alpha (ER-alpha) signaling pathway using the BG1 cell line in the presence of 0.1 nM 17-beta-estradiol - cell viability counter screen (AID 1259241); note: nearly all actives have a fitted effect of over 40% in size
Summary of the method: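 CellTiter-Fluor read (30 min, 37C) on ER-alpha/ERE-luc VM7Luc4E2 cells; 22 hr compound treatment; agonist 0.1 nM E2 final; same-well multiplex.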

[13] = qHTS assay to identify small molecule antagonists of the androgen receptor (AR) signaling pathway using the MDA cell line in the presence of 0.5 nM R1881 - cell viability counter screen (AID 1259242); note: nearly all actives have a fitted effect of over 45% in size
Summary of the method: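 R1881 at 0.5 nM final stimulated MDA-kb2 cells during 16 hr compound treatment at 37C. Cytotoxicity read: CellTiter-Fluor fluorescence after 30 min.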

[14] = target: Estrogen receptor (Homo sapiens) (UniProt P03372); assay: qHTS assay to identify small molecule antagonists of the estrogen receptor alpha (ER-alpha) signaling pathway using the BG1 cell line in the presence of 0.1 nM 17-beta-estradiol (AID 1259244); note: nearly all actives have a fitted effect of over 50% in size
Summary of the method: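 VM7Luc4E2; 4xERE-luciferase; 0.1 nM E2 final; 22 h co-incubation, 37C; ONE-Glo luminescence after 30 min at room temperature.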

[15] = qHTS assay to identify small molecule HDAC inhibitors (AID 1259364);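 note: wild-type HCT-116 cells with endogenous class I/II HDAC activity; top concentration of the series differs between compounds; nearly all actives have a fitted effect of over 45% in size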
Summary of the method: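 Relative class I and II HDAC activity is taken from the luminogenic signal in HCT-116 cells, with compound exposure 2 hr and reagent development 30 min at room temperature.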

[16] = qHTS assay to identify small molecule agonists of the sonic hedgehog signaling (Shh) pathway - cell viability counter screen (AID 1259366); note: nearly all actives have a fitted effect of over 50% in size
Summary of the method: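 Fluorescence from CellTiter-Fluor reports live cells in this counter screen. NIH/3T3-derived Gli1-Luc reporter cells receive test compounds for 24hr at 37C; reagent goes in at 23hr.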

[17] = qHTS assay to identify small molecule antagonists of the sonic hedgehog signaling (Shh) pathway - cell viability counter screen (AID 1259367); note: nearly all actives have a fitted effect of over 55% in size
Summary of the method: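 Seed 3T3 Gli1-Luc cells at 2,000 per well; incubate 4 hr; add compound in DMSO, then conditioned medium; incubate at 37C with 5% CO2; add CellTiter-Fluor after 23 hr; read fluorescence 1 hr later.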

[18] = qHTS assay to identify small molecule HDAC inhibitors - cell viability counter screen (AID 1259365)
Summary of the method: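 To flag cytotoxic hits, 1,500 wild-type HCT-116 cells per well, plated the day before, receive test compounds for 2hr at 37 C before CellTiter-Glo reagent and a luminescence read.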

[19] = qHTS assay to identify small molecule phospholipidosis (PLD) inducers (AID 1259344; active = well fitted curve in the direction sought with a large enough effect; an effect the other way counts as inactive or inconclusive)
Summary of the method: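 Quantitative HTS in HepG2: compound plus LipidTOX Red dye for 24 h, paraformaldehyde fixation with Hoechst 33342, widefield high-content imaging; amiodarone as positive and DMSO as negative control.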

[20] = target: Androgen receptor (Homo sapiens) (UniProt P10275); assay: qHTS assay to identify small molecule antagonists of the androgen receptor (AR) signaling pathway using the MDA cell line in the presence of 0.5 nM R1881 (AID 1259243); note: nearly all actives have a fitted effect of over 50% in size
Summary of the method: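 We exposed MDA-kb2 cells to compounds under 0.5 nM R1881 stimulation for 16 hr at 37C and quantified MMTV-driven luciferase by luminescence.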

Measured: Potency

Sequence of Estrogen receptor (Homo sapiens) (P03372 whole entry, looked up): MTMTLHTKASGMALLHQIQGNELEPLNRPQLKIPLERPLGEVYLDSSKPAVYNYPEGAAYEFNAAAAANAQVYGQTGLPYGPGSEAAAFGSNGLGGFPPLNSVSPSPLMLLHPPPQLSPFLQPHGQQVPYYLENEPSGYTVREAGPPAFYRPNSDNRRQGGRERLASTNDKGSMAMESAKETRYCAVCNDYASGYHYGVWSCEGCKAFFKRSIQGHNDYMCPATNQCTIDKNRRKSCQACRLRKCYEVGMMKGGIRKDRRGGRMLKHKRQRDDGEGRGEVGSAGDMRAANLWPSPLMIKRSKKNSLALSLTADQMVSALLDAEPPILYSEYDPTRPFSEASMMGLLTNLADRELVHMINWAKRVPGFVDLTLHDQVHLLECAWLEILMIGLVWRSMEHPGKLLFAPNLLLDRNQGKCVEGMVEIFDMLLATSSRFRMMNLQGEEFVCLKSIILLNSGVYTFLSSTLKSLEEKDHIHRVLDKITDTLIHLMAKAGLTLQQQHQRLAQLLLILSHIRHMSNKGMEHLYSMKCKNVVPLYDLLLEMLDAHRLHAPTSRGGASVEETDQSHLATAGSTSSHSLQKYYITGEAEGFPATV
Sequence of Androgen receptor (Homo sapiens) (P10275 whole entry, looked up): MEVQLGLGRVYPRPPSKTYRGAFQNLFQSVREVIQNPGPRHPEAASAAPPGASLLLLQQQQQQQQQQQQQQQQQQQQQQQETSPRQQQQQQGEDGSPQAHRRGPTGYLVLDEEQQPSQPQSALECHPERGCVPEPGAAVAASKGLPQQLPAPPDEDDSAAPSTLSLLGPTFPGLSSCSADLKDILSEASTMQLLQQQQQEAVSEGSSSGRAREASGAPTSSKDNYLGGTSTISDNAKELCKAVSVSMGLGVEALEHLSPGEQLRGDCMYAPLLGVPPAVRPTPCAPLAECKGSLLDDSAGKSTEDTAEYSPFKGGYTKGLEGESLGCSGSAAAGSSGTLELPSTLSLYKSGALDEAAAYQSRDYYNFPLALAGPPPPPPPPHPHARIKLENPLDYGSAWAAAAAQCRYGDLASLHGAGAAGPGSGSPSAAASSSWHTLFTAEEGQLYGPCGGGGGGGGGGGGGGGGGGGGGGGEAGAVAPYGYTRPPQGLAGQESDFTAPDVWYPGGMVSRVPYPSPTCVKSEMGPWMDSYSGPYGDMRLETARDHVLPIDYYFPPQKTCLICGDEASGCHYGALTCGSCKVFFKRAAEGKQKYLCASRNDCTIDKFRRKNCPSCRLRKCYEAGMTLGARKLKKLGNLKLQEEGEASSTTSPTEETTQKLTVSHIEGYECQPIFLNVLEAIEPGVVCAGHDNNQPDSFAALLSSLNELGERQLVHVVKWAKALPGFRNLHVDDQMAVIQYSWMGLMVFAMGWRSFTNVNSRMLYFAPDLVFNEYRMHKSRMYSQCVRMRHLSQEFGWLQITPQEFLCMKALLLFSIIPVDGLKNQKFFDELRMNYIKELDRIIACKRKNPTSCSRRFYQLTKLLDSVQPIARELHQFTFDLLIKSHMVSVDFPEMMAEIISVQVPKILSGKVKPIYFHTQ

CCSC(=O)N1CCCCCC1
not listed: [18] | [19] | [20]
inactive: all other assays above

CNC(=O)O/N=C/C(C)(C)SC
not listed: [19] | [20]
inactive: all other assays above

Nc1ccc([As](=O)(O)O)cc1
not listed: [9] | [20]
inactive: all other assays above

C=CC(=O)OCCCCCC(C)C
not listed: [9] | [19]
inactive: all other assays above

N#CN=C(N)N
not listed: [19] | [20]
inactive: all other assays above

O=C(O)CCCc1ccc(N(CCCl)CCCl)cc1
not listed: [18] | [20]
inactive: all other assays above

COS(=O)(=O)OC
not listed: [19] | [20]
inactive: all other assays above

CCNc1nc(Cl)nc(NC(C)C)n1
not listed: [18] | [19] | [20]
inactive: all other assays above
